# Data taken from PubChem BioAssay (NCATS).
# Results filed as inconclusive are left out. A number with no mark means an inactive call. Activity calls are given as the source filed them. The call rests on the fitted dose curve; in most records, active means well fitted cell-killing curve with a large enough effect; inconclusive means small, poorly fitted or top-dose-only effect, or effect the other way; inactive means no such curve, though single readings can be large or run the other way.
# Tests used:
# [1] = Quantitative High-Throughput drug screen in 47 multiple myeloma cell lines against the NCATS MIPE library collection: OCIMY1_PLB cell viability assay (AID 1918979); further: nearly all actives have a fitted effect of over 35% in size;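 on viability: 100% = DMSO-only wells and 0% = cell-free media-only wells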
# Outline: (§1)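 MIPE 4.0 approved/investigational drugs; 500 cells/well; 48 h 37 °C humidified 5% CO2; CTG luminescence readout; DMSO = 100%, media = 0% viability.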
# [2] = Quantitative High-Throughput drug screen in 47 multiple myeloma cell lines against the NCATS MIPE library collection: MM1S_ATCC cell viability assay (AID 1918980); further: nearly all actives have a fitted effect of over 45% in size
# Outline: as §1
# [3] = Quantitative High-Throughput drug screen in 47 multiple myeloma cell lines against the NCATS MIPE library collection: MM1R_ATCC cell viability assay (AID 1918981); further: nearly all actives have a fitted effect of over 35% in size
# Outline: as §1
# [4] = Quantitative High-Throughput drug screen in 47 multiple myeloma cell lines against the NCATS MIPE library collection: LP1_DSMZ cell viability assay (AID 1918982); further: nearly all actives have a fitted effect of over 35% in size
# Outline: as §1
# [5] = Quantitative High-Throughput drug screen in 47 multiple myeloma cell lines against the NCATS MIPE library collection: KMS28PE_JCRB cell viability assay (AID 1918983); further: nearly all actives have a fitted effect of over 35% in size
# Outline: as §1
# [6] = Quantitative High-Throughput drug screen in 47 multiple myeloma cell lines against the NCATS MIPE library collection: KMS34_JCRB cell viability assay (AID 1918985); further: nearly all actives have a fitted effect of over 40% in size
# Outline: as §1
# [7] = Quantitative High-Throughput drug screen in 47 multiple myeloma cell lines against the NCATS MIPE library collection: OCIMY7_PLB cell viability assay (AID 1918987); conditions: OCI-MY7 myeloma viability, CellTiter-Glo ATP, 48 h; viability (% of DMSO): at 45.8 µM (top of the series); further: nearly all actives have a fitted effect of over 65% in size
# Outline: as §1
# [8] = Quantitative High-Throughput drug screen in 47 multiple myeloma cell lines against the NCATS MIPE library collection: OCIMY5_PLB cell viability assay (AID 1918988); further: nearly all actives have a fitted effect of over 65% in size
# Outline: as §1
# [9] = Quantitative High-Throughput drug screen in 47 multiple myeloma cell lines against the NCATS MIPE library collection: OPM1_PLB cell viability assay (AID 1918989); further: nearly all actives have a fitted effect of over 40% in size
# Outline: as §1
# [10] = Quantitative High-Throughput drug screen in 47 multiple myeloma cell lines against the NCATS MIPE library collection: U266_ATCC cell viability assay (AID 1919864); further: nearly all actives have a fitted effect of over 35% in size
# Outline: as §1
# [11] = Quantitative High-Throughput drug screen in 47 multiple myeloma cell lines against the NCATS MIPE library collection: XG6_PLB cell viability assay (AID 1919865); further: nearly all actives have a fitted effect of over 40% in size
# Outline: as §1
# [12] = Quantitative High-Throughput drug screen in 47 multiple myeloma cell lines against the NCATS MIPE library collection: XG1_PLB cell viability assay (AID 1919866); further: nearly all actives have a fitted effect of over 35% in size
# Outline: as §1
# [13] = Quantitative High-Throughput drug screen in 47 multiple myeloma cell lines against the NCATS MIPE library collection: VP6_DJ cell viability assay (AID 1919867); further: nearly all actives have a fitted effect of over 40% in size;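 on viability (% of DMSO): 100% = DMSO-only wells and 0% = wells with media alone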
# Outline: as §1
# [14] = Quantitative High-Throughput drug screen in 47 multiple myeloma cell lines against the NCATS MIPE library collection: UTMC2_PLB cell viability assay (AID 1919868); conditions: CellTiter-Glo ATP luminescence, 48 h; viability (% of DMSO control): at 45.8 µM (top of the series); further: nearly all actives have a fitted effect of over 55% in size;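 on viability (% of DMSO control): 100% = DMSO-only wells and 0% = media-only wells without cells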
# Outline: as §1
# [15] = Quantitative High-Throughput drug screen in 47 multiple myeloma cell lines against the NCATS MIPE library collection: PE2_PLB cell viability assay (AID 1919869); further: nearly all actives have a fitted effect of over 35% in size
# Outline: as §1
# [16] = Quantitative High-Throughput drug screen in 47 multiple myeloma cell lines against the NCATS MIPE library collection: PCM6_Riken cell viability assay (AID 1919870); further: nearly all actives have a fitted effect of over 30% in size
# Outline: as §1
# [17] = Quantitative High-Throughput drug screen in 47 multiple myeloma cell lines against the NCATS MIPE library collection: OPM2_DSMZ cell viability assay (AID 1919872); further: nearly all actives have a fitted effect of over 30% in size
# Outline: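 qHTS of the MIPE 4.0 collection: 500 myeloma cells/well, 48 h drug exposure at 37C in 5% CO2, then CellTiter-Glo for 5 min at room temperature before luminescence reading.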
# [18] = Quantitative High-Throughput drug screen in 47 multiple myeloma cell lines against the NCATS MIPE library collection: SKMM1_PLB cell viability assay (AID 1919863); conditions: SKMM1 myeloma viability, CellTiter-Glo ATP, 48 h; viability: active compounds read low; further: nearly all actives have a fitted effect of over 35% in size
# Outline: as §1
# [19] = Quantitative High-Throughput drug screen in 47 multiple myeloma cell lines against the NCATS MIPE library collection: RPMI8226_ATCC cell viability assay (AID 1919871); further: nearly all actives have a fitted effect of over 30% in size
# Outline: as §1
# [20] = Quantitative High-Throughput drug screen in 47 multiple myeloma cell lines against the NCATS MIPE library collection: L363_DSMZ cell viability assay (AID 1918984); further: nearly all actives have a fitted effect of over 40% in size
# Outline: as §1
# Potency means the concentration at half of the fitted maximal effect.
compound,measurement,setting,value
CN1C(C(=O)Nc2ccccn2)=C(O)c2sc(Cl)cc2S1(=O)=O,Potency,[1],inactive
same,Potency,[2],5.26 µM (active)
same,Potency,[3],18.7 µM (active)
same,Potency,[4],4.69 µM (active)
same,Potency,[5],4.69 µM (active)
same,Potency,[6],2.96 µM (active)
same,Potency,[7],1.32 µM (active)
same,Potency,[8],2.96 µM (active)
same,Potency,[9],4.18 µM (active)
same,Potency,[10],4.18 µM (active)
same,Potency,[11],2.09 µM (active)
same,Potency,[12],1.66 µM (active)
same,Potency,[13],3.32 µM (active)
same,Potency,[14],4.69 µM (active)
same,Potency,[15],3.72 µM (active)
same,Potency,[16],2.64 µM (active)
same,Potency,[17],inactive
O=C(O)CCCCCC(=O)NN=C1CCCC1,Potency,[1],inactive
same,Potency,[2],inactive
same,Potency,[3],inactive
same,Potency,[4],inactive
same,Potency,[5],inactive
same,Potency,[9],inactive
same,viability,[18],119%
same,Potency,[12],inactive
same,Potency,[13],inactive
same,Potency,[15],inactive
same,Potency,[16],inactive
same,Potency,[19],inactive
same,Potency,[17],inactive
CCOC(=O)C=C[C@H](C[C@@H]1CCNC1=O)NC(=O)[C@@H](CC(=O)[C@@H](NC(=O)c1cc(C)on1)C(C)C)Cc1ccc(F)cc1,Potency,[1],inactive
same,Potency,[2],inactive
same,Potency,[3],inactive
same,Potency,[4],inactive
same,Potency,[5],inactive
same,Potency,[6],inactive
same,Potency,[8],inactive
same,Potency,[12],inactive
same,Potency,[15],inactive
same,Potency,[16],inactive
same,Potency,[19],inactive
same,Potency,[17],inactive
C[C@@H](Oc1ccc2[nH]nc(C=Cc3cnn(CCO)c3)c2c1)c1c(Cl)cncc1Cl,Potency,[1],11.8 µM (active)
same,Potency,[2],6.62 µM (active)
same,Potency,[3],2.64 µM (active)
same,Potency,[4],20.9 µM (active)
same,Potency,[5],4.18 µM (active)
same,Potency,[6],0.209 µM (active)
same,Potency,[7],0.148 µM (active)
same,Potency,[8],6.62 µM (active)
same,Potency,[10],23.5 µM (active)
same,Potency,[11],0.662 µM (active)
same,Potency,[12],0.0935 µM (active)
same,Potency,[13],1.32 µM (active)
same,Potency,[15],0.148 µM (active)
same,Potency,[16],4.18 µM (active)
CC(=O)O[C@]1(C(C)=O)CC[C@H]2[C@@H]3C=C(C)C4=CC(=O)CC[C@]4(C)[C@@H]3CC[C@@]21C,Potency,[1],inactive
same,Potency,[2],2.35 µM (active)
same,Potency,[3],11.8 µM (active)
same,Potency,[5],inactive
same,Potency,[20],9.35 µM (active)
same,Potency,[6],inactive
same,Potency,[10],8.33 µM (active)
same,Potency,[11],4.18 µM (active)
same,Potency,[12],6.62 µM (active)
same,Potency,[13],7.43 µM (active)
same,Potency,[16],6.62 µM (active)
same,Potency,[17],inactive
C=CC1=C(C(=O)O)N2C(=O)[C@@H](NC(=O)C(=NO)c3csc(N)n3)[C@H]2SC1,Potency,[1],inactive
same,Potency,[2],inactive
same,Potency,[3],inactive
same,Potency,[4],inactive
same,Potency,[5],inactive
same,Potency,[6],inactive
same,Potency,[8],inactive
same,Potency,[9],inactive
same,Potency,[11],inactive
same,Potency,[12],inactive
same,Potency,[15],inactive
same,Potency,[16],11.8 µM (active)
same,Potency,[17],inactive
COc1cc(C[C@@H](CO)[C@H](CO)Cc2ccc(O)c(OC)c2)ccc1O,Potency,[1],inactive
same,Potency,[2],0.372 µM (active)
same,Potency,[3],1.32 µM (active)
same,Potency,[20],5.9 µM (active)
same,Potency,[6],inactive
same,Potency,[7],1.05 µM (active)
same,Potency,[8],0.332 µM (active)
same,Potency,[9],0.935 µM (active)
same,viability,[18],127%
same,Potency,[11],0.209 µM (active)
same,Potency,[12],0.418 µM (active)
same,Potency,[14],1.32 µM (active)
same,Potency,[15],2.35 µM (active)
same,Potency,[16],0.132 µM (active)
same,Potency,[17],inactive
CN(C)c1ccc(C(=O)NCCCCCCC(=O)NO)cc1,Potency,[1],1.87 µM (active)
same,Potency,[2],0.833 µM (active)
same,Potency,[3],0.59 µM (active)
same,Potency,[5],0.935 µM (active)
same,Potency,[20],0.0833 µM (active)
same,Potency,[6],0.662 µM (active)
same,Potency,[7],0.59 µM (active)
same,Potency,[8],0.469 µM (active)
same,Potency,[9],0.296 µM (active)
same,Potency,[18],1.48 µM (active)
same,Potency,[10],1.18 µM (active)
same,Potency,[11],1.87 µM (active)
same,Potency,[12],1.18 µM (active)
same,Potency,[14],0.332 µM (active)
same,Potency,[15],2.35 µM (active)
same,Potency,[16],0.662 µM (active)
same,Potency,[19],1.87 µM (active)
same,Potency,[17],0.935 µM (active)
Cc1ccc([N+](=O)[O-])cc1S(=O)(=O)N(C)N=Cc1cnc2ccc(Br)cn12,Potency,[1],0.0526 µM (active)
same,Potency,[2],0.0296 µM (active)
same,Potency,[3],0.0332 µM (active)
same,Potency,[4],0.0264 µM (active)
same,Potency,[5],0.0418 µM (active)
same,Potency,[6],0.0148 µM (active)
same,Potency,[8],0.0187 µM (active)
same,Potency,[9],0.0083 µM (active)
same,Potency,[18],0.0526 µM (active)
same,Potency,[10],0.0209 µM (active)
same,Potency,[15],0.0074 µM (active)
same,Potency,[19],0.0469 µM (active)
same,Potency,[17],0.059 µM (active)
CCn1c(=O)c2c(nc(C=Cc3ccc(OC)c(OC)c3)n2C)n(CC)c1=O,Potency,[1],inactive
same,Potency,[2],26.4 µM (active)
same,Potency,[3],inactive
same,Potency,[4],inactive
same,Potency,[5],inactive
same,Potency,[6],inactive
same,viability,[18],123%
same,Potency,[12],inactive
same,Potency,[14],inactive
same,Potency,[15],14.8 µM (active)
same,Potency,[16],inactive
C#CCC(Cc1cnc2nc(N)nc(N)c2n1)c1ccc(C(=O)N[C@@H](CCC(=O)O)C(=O)O)cc1 (some centres undefined),Potency,[1],inactive
same,Potency,[2],0.0187 µM (active)
same,Potency,[3],0.0118 µM (active)
same,Potency,[4],0.0418 µM (active)
same,Potency,[5],inactive
same,Potency,[6],0.209 µM (active)
same,Potency,[8],inactive
same,Potency,[9],0.166 µM (active)
same,viability,[18],117%
same,Potency,[11],0.0418 µM (active)
same,Potency,[12],0.059 µM (active)
same,Potency,[13],0.118 µM (active)
same,Potency,[14],0.372 µM (active)
same,Potency,[15],0.418 µM (active)
same,Potency,[19],inactive
same,Potency,[17],0.0332 µM (active)
